Data reported in PMC5540273 (PLoS ONE, 2017).
Like-named read-outs stand apart in the source and are kept apart here.

What was measured:
GRK2 = system: T1, GRK2; settings: concentration: 1 μM, replicates: in singlicate; n = 1
T1 construct: gene ADRBK1

GRK3 = system: T2, GRK3; settings: concentration: 1 μM, replicates: in singlicate; n = 1
T2 construct: gene ADRBK2

GRK4 = settings: concentration: 1 μM, replicates: in singlicate; n = 1
GRK7 = settings: concentration: 1 μM, replicates: in singlicate; n = 1
GSK3A = settings: concentration: 1 μM, replicates: in singlicate; n = 1
GSK3B = settings: n = 1
HASPIN = system: T3, HASPIN; settings: concentration: 1 μM, replicates: in singlicate; n = 1
T3 construct: gene GSG2

HCK = settings: concentration: 1 μM, replicates: in singlicate; n = 1
HIPK1 = settings: concentration: 1 μM, replicates: in singlicate; n = 1
HIPK2 = settings: concentration: 1 μM, replicates: in singlicate; n = 1
[1] = concentration: 1 μM, replicates: in singlicate
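Note: KINOMEscan kinase panel screen.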

SMILES	%Inh (GRK2) [%]	%Inh (GRK3) [%]	%Inh (GRK4) [%]	%Inh (GRK7) [%]	%Inh (GSK3A) [%]	%Inh (GSK3B; [1]) [%]	%Inh (HASPIN) [%]	%Inh (HCK) [%]	%Inh (HIPK1) [%]	%Inh (HIPK2) [%]	%Inh (GSK3B; 1 µM) [%]
Cl.NS(=O)(=O)c1cccc(Nc2cc(-c3ccc(F)cc3)n[nH]2)c1 [GW824645]	0	21	0	0	0	6	51	13	36	10	–
O=C(NCc1cccs1)c1cc(C(=O)c2c(Cl)cccc2Cl)c[nH]1 [GW823670]	16	25	8	0	0	0	0	25	17	0	–
O=C(Nc1n[nH]c2nc(-c3ccccc3)c(Cl)cc12)C1CC1 [SB-734909]	0	83	17	0	90.6	–	0	0	20	0	56
COc1cc(Nc2ccnc3ccc(C(F)(F)F)cc23)cc(OC)c1OC [GW577382]	0	25	0	0	0	3	29	38	5	0	–
CCC(=O)c1c(-c2ccccc2)c2cc(Cl)ccc2c(=O)n1Cc1cc(S(C)(=O)=O)n(CC(F)F)n1	0	0	4	0	0	0	26	0	25	0	–
CN1C(=O)C(Nc2ccccc2)=C(c2ccccc2)C1=O [SB-300079]	0	0	0	0	9	3	15	13	28	9	–
COc1cccc(C2=C(Nc3cccc(C(=O)O)c3)C(=O)NC2=O)c1 [SB-390770]	0	22	0	0	51	–	10	0	0	0	31
Nc1nccc2scc(-c3ccc4c(c3)CCN4C(=O)Cc3ccccc3)c12 [GSK2576924]	4	100	0	0	11	2	0	0	0	0	–
O=C(NCCNc1ccnc(Nc2ccc(F)cc2)n1)Nc1ccc2c(c1)OCO2 [GSK1379882]	0	0	0	0	34	6	0	0	0	0	–
O=C(Nc1n[nH]c2nc(-c3ccccc3)c(Br)cc12)C1CC1 [SB-708998]	12	0	14	0	90.3	–	0	0	0	0	15
O=C(Nc1ccc2c(c1)OCO2)NC1CCN(c2ccnc(NCc3ccc(F)cc3)n2)CC1 [GSK1379859]	0	0	0	0	2	8	0	0	0	0	–
CCCC(=O)Nc1n[nH]c2ncc(-c3cccc4ccccc34)cc12 [SB-642057]	0	0	0	0	87	–	0	1	0	0	33
COc1cc(Nc2nccc(N3CCC(NC(=O)C4COc5ccccc5O4)C3)n2)cc(OC)c1OC (centres unmarked) [GSK1379761]	0	38	0	0	0	3	55	0	0	0	–
Cc1nnc(-c2ccc(C)c(-c3ccc(C(=O)O)cc3)c2)o1 [GW608005]	0	0	0	0	7	0	0	0	0	0	–
CCn1c(-c2ccoc2)nc2cnccc21 [SB-733887]	0	0	0	93.9	35	22	37	0	0	0	–
COc1ccc(-c2cc3c(C)nc(N)nc3n([C@H]3CC[C@H](OCCO)CC3)c2=O)cn1	17	0	1	1	0	1	33	13	17	0	–

SMILES	%Inh (GRK2) [%]	%Inh (GRK3) [%]	%Inh (GRK4) [%]	%Inh (GRK7) [%]	%Inh (GSK3A) [%]	%Inh (GSK3B; [1]) [%]	%Inh (HASPIN) [%]	%Inh (HCK) [%]	%Inh (HIPK1) [%]	%Inh (HIPK2) [%]	%Inh (GSK3B; 1 µM) [%]
COc1cc2ncn(-c3cc(OCc4ccncc4)c(C(N)=O)s3)c2cc1OC [GSK336313]	0	0	0	0	15	7	0	0	15	0	–
Cn1c(=O)c(F)c(Nc2ccc(I)cc2F)c2c(=O)n(OC[C@H](O)CO)cnc21	0	0	0	0	0	3	4	10	52	0	–
COc1cc2ncn(-c3cc(OCc4ccc(S(C)(=O)=O)cc4)c(C(N)=O)s3)c2cc1OC [GW869979]	45	0	1	0	3	0	40	0	0	9	–
CCC(=O)c1c(-c2ccccc2)c2cc(Cl)ccc2c(=O)n1Cc1ccc(C(=O)O)cc1	0	0	16	0	3	0	42	0	10	0	–
Cc1c(Cn2c(C)nn3c(=O)cc(N4CCO[C@H](C)C4)nc23)cccc1C(F)(F)F [GSK2373690]	0	18	3	0	13	6	0	0	13	0	–
Nc1ncnc2c1ncn2-c1cccc(F)c1 [SKF-97560]	61	40	0	4	18	13	45	0	12	16	–
CN(C)c1cc(-c2ccc3c(N)n[nH]c3c2)nc(N)n1 [GSK2219329]	0	0	0	0	0	5	0	0	0	0	–
Cl.c1ccc(Cn2cnc3cc(Nc4ncnc5ccccc45)ccc32)cc1 [GW272142]	0	50	0	0	0	1	0	0	0	0	–
Nc1ncnc2c1ncn2-c1cccc2ccccc12 [SKF-97184]	0	0	14	4	8	23	60	7	34	0	–
COc1ccc(-c2cc3c(C)nc(N)nc3n([C@H]3CC[C@H](O)CC3)c2=O)cn1	0	14	0	1	0	0	0	0	0	0	–
Nc1n[nH]c2nnc(-c3ccccc3)c(-c3ccccc3)c12 [GW554060]	0	44	6	0	91	–	10	0	50	86	42
Cc1ccc(Oc2ccc(Nc3ncnc4cc[nH]c34)cc2C)cn1	0	28	0	44	0	0	8	16	20	11	–
O=C1NC(=O)C(c2ccccc2)=C1Nc1cccc(O)c1 [SB-390534]	0	0	3	0	30	–	6	6	8	18	20
CCCNC(=O)Nc1ccc(Oc2ncnc3ccn(C)c23)cc1	40	0	6	29	0	21	41	7	35	29	–
CCC(=O)c1c(-c2ccccc2)c2cc(Cl)ccc2c(=O)n1Cc1cc(S(C)(=O)=O)n(CCC(C)(C)O)n1	0	0	0	29	0	0	43	10	33	29	–
Cc1cc(Nc2nc(-c3cccc(C)n3)nc3ccccc23)ccn1 [GW872411]	0	0	35	0	0	0	0	7	0	0	–
